In the library only some 9% were active in any assay of this set; here they are far more common.
PLK1 PBD inh: PLK1 (human) polo-box domain binding inhibition; Plk1 PBD binding of FITC phosphopeptide, fluorescence polarization; Potency, µM, usual class: inhibitors; 360,000 compounds, 2.8% hits; also: series mostly up to about 57 µM; nearly all actives have a fitted effect of over 65% in size
HP1b binding inh: HP1-beta chromodomain-methylated histone interaction inhibition. P83916. AlphaScreen HP1-beta / biotin-H3K9me3 peptide binding. Potency, µM (series often up to 114 µM), hits mostly inhibitors. 390,000 compounds, 0.56% hits. AID 540317; also: nearly all actives have a fitted effect of over 70% in size
Target sequence (P83916 whole entry, looked up): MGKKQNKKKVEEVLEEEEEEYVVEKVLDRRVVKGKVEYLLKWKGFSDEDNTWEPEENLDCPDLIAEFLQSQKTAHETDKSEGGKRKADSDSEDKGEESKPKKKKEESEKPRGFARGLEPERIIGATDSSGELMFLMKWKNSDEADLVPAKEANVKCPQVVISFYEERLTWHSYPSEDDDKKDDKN
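Compound inhibition of the preformed complex between 50 nM HP1-beta and 50 nM biotinylated H3K9me3 peptide was read by AlphaScreen. Buffer was PBS pH 7.4 with 0.01% Tween-20. Incubations ran 30 min at room temperature, with 10 ug/mL donor/acceptor beads.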
12-LOX inh: blocks human arachidonate 12S-lipoxygenase; P18054; purified 12hLO, xylenol orange hydroperoxide absorbance; Potency, µM (titrated, usually from 108 µM), actives largely listed as inhibitors; 580,000 compounds, 1.1% hits
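Purified human 12hLO (150 nM final) in 25 mM Hepes, 0.01% Triton X-100, pH 7.0 was preincubated 15 min at room temperature with compound. Then 40 uM arachidonic acid was added, 30 min. Hydroperoxide was read by Fe-XO absorbance ratio 573/405 nm.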
BAZ2B inh: BAZ2B (human) inhibition; AlphaScreen BAZ2B-H3K14Ac peptide displacement; Q9UIF8; AID 504333; Potency, µM (top dose mostly 114 µM), actives largely listed as inhibitors; 360,000 compounds, 4.4% hits; also: nearly all actives have a fitted effect of over 60% in size
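BAZ2B (50 nM) with biotin-H3(5-23)K14Ac peptide (50 nM) in PBS pH 7.4, 0.01% Tween-20, preformed 30 min, then compound 30 min at room temperature; top concentration 110uM. AlphaScreen streptavidin donor/nickel chelate acceptor beads (10 ug/mL final), 20 min dark, signal read.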
JMJD2A Tudor: JMJD2A Tudor domain (human) inhibition; O75164; 390,000 compounds, 4.4% hits; AlphaScreen JMJD2A-Tudor / H3K4me3 peptide binding; AID 504339; Potency, µM (titrated, usually from 114 µM), hits mostly inhibitors; also: nearly all actives have a fitted effect of over 50% in size
G9a inh: inhibitors of human histone lysine methyltransferase G9a; Potency, µM (highest dose often 102 µM), hits mostly inhibitors; AID 504332; 350,000 compounds, 8.8% hits; G9a H3K9 monomethylation, AlphaScreen, 2 h; also: nearly all actives have a fitted effect of over 75% in size
Target sequence (Q96KQ7 913-1193 limits assumed): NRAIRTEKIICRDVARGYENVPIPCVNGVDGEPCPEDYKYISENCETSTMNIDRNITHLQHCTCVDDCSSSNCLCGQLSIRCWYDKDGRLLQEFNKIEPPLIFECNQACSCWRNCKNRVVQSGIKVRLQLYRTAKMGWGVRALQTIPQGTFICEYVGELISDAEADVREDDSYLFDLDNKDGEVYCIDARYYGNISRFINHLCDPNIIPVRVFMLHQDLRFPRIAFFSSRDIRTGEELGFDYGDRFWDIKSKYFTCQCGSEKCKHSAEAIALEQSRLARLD
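G9a (20 nM) was preincubated 15 min with compound, then reacted 2 h at room temperature with 500 nM biotin-H3K9 peptide and 20 µM SAM. Monomethyl-H3K9 detected by AlphaScreen using anti-H3K9me1 antibody.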
Of the large screens only hits and unclear results are named; the others gave an inactive call. Calls follow the shape of the dose curve; as a rule, active = well fitted curve in the direction sought with a large enough effect; inconclusive = small, poorly fitted or top-dose-only effect, or another doubt; inactive = no such curve, though single readings can be large; an effect the other way counts as inactive or inconclusive.

CC1S/C(=N/N=C2CCC(C(C)(C)C)CC2)NC1=O (configuration not stated)	BAZ2B inh 56µM
Cc1cnc(C(=O)Nc2nnc(C)s2)cn1	BAZ2B inh inconclusive, JMJD2A Tudor 1.1µM, G9a inh 2µM
COC(=O)C1=C(C)N(Cc2ccccc2)C(=NCc2cc(OC)c(OC)c(OC)c2)N[C@H]1CCc1ccccc1	BAZ2B inh inconclusive, JMJD2A Tudor inconclusive
CCN(CC)CCN(C(=O)c1ccc2ccccc2c1)c1nc2ccc(F)cc2s1	12-LOX inh inconclusive, JMJD2A Tudor inconclusive, G9a inh 45µM
Cc1cccc(-c2c3c(=O)n(C)c(=O)n(C)c3cn2CCO)c1	12-LOX inh inconclusive, G9a inh 22µM
CCOC(=O)C(CC)Sc1nc2c(cnn2-c2ccc(F)cc2)c(=O)[nH]1 (configuration not stated)	none
O=C(CSc1nnc(-c2ccccn2)n1Cc1ccco1)c1ccccc1	12-LOX inh inconclusive, BAZ2B inh inconclusive, JMJD2A Tudor inconclusive, G9a inh 40µM
COc1ccc(Oc2c(C)oc3cc(OCc4ccccc4F)ccc3c2=O)cc1	none (no result: PLK1 PBD inh, HP1b binding inh, BAZ2B inh, JMJD2A Tudor, G9a inh)
COc1ccc(CC(=O)OCC(=O)Nc2cc(S(=O)(=O)N3CCOCC3)ccc2N2CCCC2)cc1	G9a inh 39.8µM
O=C(COc1ccc([N+](=O)[O-])cc1)Nc1cccnc1	G9a inh inconclusive
COc1ccc(S(=O)(=O)N2CCC(C(=O)N3CCCCCC3)CC2)cc1	PLK1 PBD inh 10.6µM, G9a inh inconclusive
N#Cc1ccc(OCc2cccc(S(=O)(=O)N3CCOCC3)c2)cc1	none
Cc1cc(NC(=O)c2ccccc2F)ncc1NC(=O)c1cccs1	PLK1 PBD inh 8.44µM, JMJD2A Tudor inconclusive, G9a inh inconclusive
Cc1cccc(C(C)(C)C)c1OCCN1CCCC1	HP1b binding inh inconclusive, 12-LOX inh inconclusive, JMJD2A Tudor 4.5µM, G9a inh 25µM
COc1ccc(C2CC(=O)N3CN(Cc4ccccc4)CSC3=C2C#N)c(OC)c1 (configuration not stated)	12-LOX inh 5.62µM (no result: PLK1 PBD inh, HP1b binding inh, BAZ2B inh, JMJD2A Tudor, G9a inh)
CCOC(=O)c1sc2ncn(C(C)C(=O)OCC)c(=O)c2c1C (configuration not stated)	none
CCn1c(=O)cc(SCC(=O)Nc2cccc(C)n2)c2ccccc21	none
Cc1cccc(OCC(=O)Nc2c(C(=O)N3CCN(c4ccccc4)CC3)oc3ccccc23)c1	G9a inh inconclusive (no result: PLK1 PBD inh)
Fc1ccc(-c2ccc3c(n2)CCCN3Cc2ccccn2)cc1	none (no result: PLK1 PBD inh, HP1b binding inh, BAZ2B inh, JMJD2A Tudor, G9a inh)
COc1ccc(C2N(c3ccc(C)cc3)CCN2c2ccc(C)cc2)cc1O	BAZ2B inh 32µM, JMJD2A Tudor 28µM, G9a inh 18µM
Cc1ccc(C(=O)/C=C/c2ccc(-c3ccc(C)c(Cl)c3)o2)cc1	12-LOX inh 14µM (no result: PLK1 PBD inh, HP1b binding inh, BAZ2B inh, JMJD2A Tudor, G9a inh)
O=C(CN1CCN(c2ccc(Cl)cc2)CC1)c1ccc2c(c1)OCO2	BAZ2B inh inconclusive
COc1ccc(C(=O)N/C(=C\c2ccccc2)C(=O)NC(CCSC)C(=O)O)cc1 (configuration not stated)	G9a inh 56µM
COc1ccc2[nH]c(C)c(CCNC(=S)Nc3ccc(C)cc3)c2c1	12-LOX inh inconclusive, JMJD2A Tudor 50µM, G9a inh inconclusive (no result: BAZ2B inh)
O=C(c1ccccc1)N1CCN(C2C3CC4CC(C3)CC2C4)CC1 (configuration not stated)	none
CCOC(=O)C(Cc1ccc(OC)c([N+](=O)[O-])c1)NC(=O)CCC(=O)Nc1ccc(OC)cc1 (configuration not stated)	none
CCN(C(=O)C(C)N1C(=O)/C(=C/c2cccs2)SC1=S)C1CCS(=O)(=O)C1 (configuration not stated)	12-LOX inh inconclusive, BAZ2B inh inconclusive, G9a inh 45µM
C/C(=N\Nc1ccccc1Cl)c1ccc(-n2ccnc2)cc1	HP1b binding inh inconclusive, 12-LOX inh inconclusive, BAZ2B inh 50µM, JMJD2A Tudor 56µM, G9a inh 10µM
Cc1ccc(S(=O)(=O)N2CCOCC2)cc1NC(=O)COC(=O)c1ccccc1OCc1c(C)noc1C	none
